HCV inh = inhibitors of hepatitis C virus infection; Huh7.5.1 HCVcc-Cre infection, luciferase reporter, 44 h; Potency, µM (doses to about 41.8 µM), inactives show at the highest dose activity change, negative = inhibition, most hits filed as inhibitors; hit rate 3.4% among 340,000; active = well fitted inhibition curve with a large enough effect; inconclusive = small, poorly fitted or top-dose-only effect, or another doubt; inactive = no such curve, though single readings can be large or run the other way
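A cell-based infection assay in which seeded cells (1,000 per well) receive test compound after 4 h, are inoculated with HCVcc-Cre at approximately 0.5 moi, and are incubated 44 h before luminescence detection.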
MARV entry inh = Marburg virus entry inhibition. Marburg virus pseudotyped entry inhibition, cell reporter. Potency, µM (top dose mostly 37.8 µM), inactives show top-dose activity change, negative = inhibition, actives largely listed as inhibitors. hit rate 1.8% among 300,000. AID 540276; calls by dose curve; tested in HEK293 cells
Lassa entry inh = Lassa virus entry inhibition; Lassa virus pseudotype entry inhibition, cell reporter; AID 540256; hit rate 1.2% among 300,000; Potency, µM (series often up to 37.9 µM), without a hit: at the highest dose activity change, negative = inhibition, usual class: inhibitors; calls by dose curve; tested in HEK293 cells; note: nearly all actives have a fitted effect of over 50% in size
VACV Venus inh = vaccinia inhibition (Venus reporter). Vaccinia virus Venus reporter expression, fluorescence. Potency, µM (doses to about 36.5 µM), for the others: at the top dose activity change, negative = inhibition, usual class: inhibitors. hit rate 0.46% among 330,000; calls by dose curve; tested in A549 cells; note: nearly all actives have a fitted effect of over 30% in size
Vaccinia mCherry = inhibitors of vaccinia virus infection (mCherry reporter signal); Vaccinia virus mCherry reporter infection, fluorescence; Potency, µM (top dose mostly 36.5 µM), for inactives: at the highest dose activity change, negative = inhibition, most hits filed as inhibitors; hit rate 0.63% among 310,000; AID 720579; calls by dose curve; tested in A549 cells; note: nearly all actives have a fitted effect of over 35% in size
The depositor's hits bear a star; i = inactive; ? = inconclusive; . = no result shown; ! = not active in a repeat; [ ] = remark or other dose. An excerpt weighted towards active compounds, which were near 4.6% of everything screened. % is set by controls: 0 for no effect and ±100 for the full control effect; potency is the fitted concentration of half-maximal effect.

SMILES	HCV inh	MARV entry inh	Lassa entry inh	VACV Venus inh	Vaccinia mCherry
CCc1nn(C(C)C(=O)NCc2cccc(Cl)c2)c(=O)c2cc3occc3n12 (centres undefined)	8.9µM*	.	.	.	.
COCCNC(=O)C(=O)Nc1ccc2nc3n(c(=O)c2c1)CCCCC3	.	9%[46.1 µM]	?	-2%	-2%
COc1cc2c(cc1OC)n(CC(=O)c1ccc(C)cc1)c(=O)n1nc(CCn3nc(C)cc3C)nc21	.	.	2%[46.1 µM]	-10%	i
COC(=O)c1cc(NC(=O)C(C)c2ccc(CC(C)C)cc2)ccc1O (centres undefined)	11µM*	?	?	-8%	?
COc1ccc2nc(C)cc(SCC(=O)N/N=C/c3cccc4ccccc34)c2c1	10µM*	?	13µM*	.	.
CCCCn1c(=O)[nH]c(=O)c2c(C(=O)OCC)cc(-c3cccs3)nc21	10µM*	?	?	-3%	-3%
Cc1ccc2c(c1)/C(=C/c1ccccc1)C(=O)N2	-20%	?	10µM*	-17%	-8%
Cc1nc2sccn2c1CN1CCOc2ccc(CN3C[C@@H](C)O[C@@H](C)C3)cc2C1	.	.	.	-26%	-27%
Cc1ccccc1NC(=O)/C=C/c1ccc([N+](=O)[O-])s1	10µM*	?	?	167%	-18%
Cc1cccc(-n2c(-c3ccco3)nc3c(cnn3-c3ccc(F)cc3)c2=O)c1	.	4%[46.1 µM]	-31%[46.1 µM]	-7%	-25%
CCN(CC)S(=O)(=O)c1ccc2[nH]cc(C(=O)NCCC3=CCCCC3)c(=O)c2c1	11µM*	11µM*	1.3µM*	?	.
Cc1c(C(=O)Nc2ccc(-c3nc4cc(Cl)ccc4o3)cc2)oc2ccccc12	.	.	-13%[46.1 µM]	1%	-7%
CC1CCCCC1NC(=S)Nc1ccc(SC(F)F)cc1 (centres undefined)	11µM*	-17%	?	?	.
Cc1ccc(NC(=S)NNC(=O)C2CC2c2ccc(C)cc2)cc1 (centres undefined)	?	-13%	?	.	.
Cc1nc(-c2ccc(-c3ccc(C(=O)N4CCc5cc6c(cc54)C4(CCN(C)CC4)CO6)cc3)c(C)c2)no1	.	5µM*	.	.	.
CCN(CC)S(=O)(=O)c1ccc(N/N=C(\C)c2ccncc2)nc1	?	?	2%[46.1 µM]	8%	-9%
Nc1nccc(-c2cc(-c3ccc(Cl)cc3Cl)no2)n1	-3%	14µM*	?	-25%	-19%
Cc1ccn2cc(-c3ccc(NS(=O)(=O)c4ccccc4)cc3)nc2c1	11µM*	?	10%	-23%	-25%
N/C(=N\OC(=O)COc1ccc(Br)cc1Cl)c1ccccn1	-6%	?	2µM*	-18%	5%
COc1cc([N+](=O)[O-])cc(/C=N/NC(=O)c2ccc(NC(=O)c3ccc(C)cc3)cc2)c1O	2.5µM*	1.1µM*	?	4%	1%
Cc1ccc(NC(=O)CNc2ccc(Cl)c(Cl)c2)cc1S(=O)(=O)N(C)C	6.3µM*	?	?	?	?
CCOc1ccccc1C(=O)Nc1nnc(COC)s1	7.1µM*	-13%	21%[46.1 µM]	-5%	-2%
CCCNC(=O)OC[C@H]1O[C@H](CCO/N=C2\C[C@@H](O)[C@@H](O)[C@@H]3[C@@H]4C(=O)N(CC)C(=O)[C@@H]4CC[C@@H]23)C=C[C@@H]1Oc1ccc(OC)cc1	.	0%[14.2 µM]	.	.	.
Cc1cc2c(cc1S(=O)(=O)Nc1cccc(Cl)c1C)n(C)c(=O)c(=O)n2C	.	.	?	-7%	-8%
O=C(CSc1nc2ccccc2[nH]1)Nc1ccccc1N1CCOCC1	-23%	8.9µM*	-19%	-21%	i
SMILES	HCV inh	MARV entry inh	Lassa entry inh	VACV Venus inh	Vaccinia mCherry
CCCN(C(=O)CCl)C1=CCCCC1	13µM*	4%[46.1 µM]	?	-11%	-19%
CNc1ccc(/C=C2\C=Cc3ccccc32)cc1Cl	.	.	.	-15%	-23%
Cc1ccc2c(=O)cc(C(=O)Nc3c(C(=O)c4ccccc4)oc4ccccc34)oc2c1	.	-2%[46.1 µM]	3%[46.1 µM]	5%	-13%
COc1ccc(-c2sc3ccc(OC)cc3c2C#Cc2cncn2C)cc1	2.8µM*	.	.	?	?
COC(=O)c1ccc(CSc2ncnc3c2sc2nc(N4CCOCC4)c4c(c23)CCCC4)o1	-20%	-10%	1%	.	.
Cc1ccc(NC(=O)N2CCN(c3cc(-c4noc(C)n4)ccc3C)CC2)c(C)c1	.	.	?	-5%	1%
COc1ccc(/C=N/NC(=O)CN(CCc2ccccc2)S(=O)(=O)c2ccc(NC(C)=O)cc2)cc1OC	-15%	?	?	-6%	i
Cc1nn(C)c(C)c1S(=O)(=O)NC1CCCC1	17%	8%[46.1 µM]	9%	-14%	.
COc1cccc(NC(=O)c2sc3nc(C)c(C(=O)Nc4ccc(C)cc4C)c(-c4ccco4)c3c2N)c1	.	-2%[46.1 µM]	?	3%	-3%
CC#CCN1c2ccccc2[C@]23CCC(=O)N(Cc4cccc(C(F)(F)F)c4)C2=NC(C(=O)OC)=C(C(=O)OC)[C@H]13	.	19%[14.2 µM]	.	.	.
CC(O)(COc1ccccc1)c1ccc2c(c1)CN(Cc1ccccn1)CCO2 (centres undefined)	.	.	.	-5%	-9%
OCCN1CCN(CCCN2c3ccccc3Sc3ccc(Cl)cc32)CC1	?	5µM*	15µM*	?	?
O=C(CSC1=NNC(c2ccccn2)S1)Nc1ccccc1 (centres undefined)	14µM*	.	.	.	.
COc1ccc(-c2csc(N3CCN(c4cc(C)nc5ccccc45)CC3)n2)cc1OC	2.8µM*	?	?	-6%	?
CCc1nc(Nc2ccc(F)cc2)c2oc3ccccc3c2n1	10µM*	.	.	.	.
OC1(c2ccc(Cl)cc2)CCN(Cc2cn[nH]c2-c2ccc(F)cc2)CC1	8.9µM*	?	1%[46.1 µM]	-3%	-11%
O=C1CCCc2cc3c(cc21)CC1(C3)Cc2cc3c(cc2C1)C(=O)CCC3	11µM*	.	.	?	-10%
COc1cc(OC)c(-c2c3cc(O)c(=O)cc-3oc3cc(O)c(O)cc23)cc1OC	26%	4.6µM*!	-27%	i	i
COc1cccc(-n2sc3c(c2=S)-c2cc(OC)ccc2NC3(C)C)c1	10µM*	?	?	?	?
O=C(Nc1ccc(Cl)cc1)N1CCCN(Cc2ccccc2F)C1	10µM*	?	-27%	.	.
COc1cc2c(cc1OC)CN(C(=O)c1cc(S(=O)(=O)N3CCOCC3)c(Cl)cc1Cl)CC2	25µM*	-10%[46.1 µM]	-22%[46.1 µM]	-22%	-27%
C[C@@H](C[C@@H](O)[C@H](O)C(C)(C)O)[C@@H]1CC[C@]2(C)C3=CC[C@H]4C(C)(C)C(=O)CC[C@]4(C)[C@H]3CC[C@@]12C	-12%	-16%	-14%	11µM*	?
COc1cccc(CNC(=O)[C@@H](C)N2C(=O)N3CCc4c([nH]c5ccc(OC)cc45)C3(C)C2=O)c1 (some centres undefined)	8.9µM*	.	.	-9%	-10%
CCOC(=O)c1c(NC(=O)COC(=O)C2CCC2)sc(C(=O)N(C)C)c1C	-25%	9%	5%	-11%	i
CCCNC(=O)OCCC12CC3CC(CC(C3)C1)C2	11%	?	?	-8%	-13%
COc1ccc(S(=O)(=O)N2CCCCC2)cc1NC(=O)CN1CCN(C(C)=O)CC1	3%	4%[46.1 µM]	14%[46.1 µM]	-16%	i
CCn1c(-c2nonc2N)nc2ccncc21	.	.	-6%	.	.
O=C(Nc1ccc([N+](=O)[O-])c(NC(=O)C2CCCO2)c1)C1CCCO1 (centres undefined)	-2%	?	-4%	-13%	-11%

Compound activity: PubChem, National Center for Advancing Translational Sciences (NCATS)
